These results are taken from PubChem BioAssay AID504707 (The Scripps Research Institute Molecular Screening Center, 2011).

Screen size: about 340,000 compounds; about 280 (0.082%) were called active. This is one part of a sample in which actives are shown more often than they occur.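 The calls were made as follows: active = percent activation above the mean of all tested compounds plus 3 SD (cut at about 19% in these data); inactive = the rest.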

The assay deals with cAMP-dependent protein kinase type I-alpha regulatory subunit (Bos taurus) + cAMP-dependent protein kinase catalytic subunit beta (Mus musculus) (UniProt P00514+P68181). Nature of the assay: compounds dissociating PKAc from R1A subunit – biochemical, fluorescence polarization, Cy5-IP20, bovine R1A, mouse PKAc, primary screen (AID 504707).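 Also: higher means more PKAc released from R1A so a rise in polarization.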 Particulars: PKA-R1A dissociation, at 11.4 µM, active compounds read high, scaled: DMSO 0%, 113 µM cGMP 100%.
Regarding `CCCn1c(N)c(C(=O)CSc2nnc(Cc3cccs3)n2C2CC2)c(=O)[nH]c1=O`, the activation was 9.54% (inactive). Consider `CCOC(=O)c1cc(-c2sc(NC(=O)c3ccccc3)nc2C)n(-c2ccc(Br)cc2)n1`, for which the activation was 4.25% (inactive). Under `O=S1(=O)CCN(C2CCCCCCCCCCC2)CC1` stands 7.32% (inactive). Under `CC(=O)N1CCc2cc(S(=O)(=O)NC3CCCCC3)ccc21` stands 5.76% (inactive); under `COc1ccc(NC(=O)N(C)C[C@@H]2OCc3cn(nn3)CCCC(=O)N([C@H](C)CO)C[C@H]2C)c(OC)c1`, 1.93% (inactive); under `COc1ccc(S(=O)(=O)N(C)C[C@H]2OCc3cnnn3CCCC(=O)N([C@H](C)CO)C[C@H]2C)cc1`, 9.03% (inactive). As to `Cc1ccc(CCNC(=O)CN2C(=O)CSc3ccc(S(=O)(=O)N4CCOCC4)cc32)cc1`, the activation is -7.23% (inactive). Then `c1ccc(Cn2nnc3c(NCC4CC4)ncnc32)cc1`, with 5.88% (inactive); and `CN(C(=O)CSc1nnc(Nc2ccccc2)s1)C1CCS(=O)(=O)C1` (centres undefined), with 19.6% (active); and `CCOc1ccc(C(=O)Nc2ccc(S(=O)(=O)Nc3cc(C)on3)cc2)cc1`, with 3.9% (inactive).

Turning to `COc1cccc(NC(=O)N(C)C[C@@H]2Oc3ncc(Br)cc3C(=O)N([C@@H](C)CO)C[C@H]2C)c1`, the activation was -5.28% (inactive). Then `CCOC(=O)c1c(NC(=S)SC)sc(C(=O)N2CCc3ccccc3C2)c1C`, with -7.69% (inactive); and `Cc1ccc(Cc2c(-c3ccccc3)nc3ccc(Cl)cn23)cc1`, with -1.62% (inactive); and `N#Cc1ccc(OCC(=O)Nc2nc(-c3ccccn3)cs2)cc1`, with 8.97% (inactive). Turning to `c1ccc2c(c1)nnn2-c1ccncc1`, the activation is -12.8% (inactive). Under `O=C(COc1ccc(S(=O)(=O)N2CCCC2)cc1[N+](=O)[O-])N1CCCCC1` stands -0.2% (inactive). Under `CC(=NNC(N)=O)C1CC2CCC1CC2` (centres undefined) stands -3.74% (inactive); under `Cc1ccn(CC(=O)NC2CCCN(Cc3ccccc3F)C2)n1` (centres undefined), 3.67% (inactive).

With `CCC(Oc1ccccc1C)C(=O)Nc1ccc(S(=O)(=O)Nc2cc(C)on2)cc1` (centres undefined), the activation was 20.4% (active). Under `Cc1csc(SCC(=O)Nc2ccc(C)c(S(=O)(=O)N(C)C)c2)n1` stands -1.19% (inactive); under `O=C(OCc1ccccc1)N1CCC2CC1c1ccc(-c3ccc4c(c3)OCO4)cc12` (centres undefined), -1.02% (inactive); under `CC(C)CC1C(=O)N(Cc2cn(Cc3ccco3)nn2)CCS(=O)(=O)N1Cc1ccc(-c2ccc(Cl)c(Cl)c2)cc1` (centres undefined), -7.28% (inactive). Turning to `COC(=O)C[C@H]1C[C@@H]2c3cc(NC(=O)Nc4ccccc4)ccc3O[C@@H]2[C@@H](CO)O1`, the activation was 1.1% (inactive). Under `COc1ccccc1N1CC(C(=O)Nc2nnc(SCC(=O)NC(C)C)s2)CC1=O` (centres undefined) stands 24.3% (active).
